A number with no mark means an inactive call. Activity calls are given as the source filed them. Unless noted, no rule for the calls is given here.
Also: test concentration not given here.

A short description of the first test: inhibition of PAO1 biofilm formation – strain PAO1, LB-PBS medium, absorbance 600 nm, primary screen (AID 1176). As to conditions: P. aeruginosa PAO1 growth/biofilm, A600, 12 h; higher = more signal.
As for `O=C1C[C@@](C(=O)NC2CC2)(c2ccc([N+](=O)[O-])cc2)[C@@H](c2ccc(CO)cc2)N1CC12CC3CC(CC(C3)C1)C2`, the z-score was -0.273.
Same read-out and setting: with `COc1ccc(C(O)C2C=CC3C(=O)N(C)C(=O)C3N2Nc2ccccc2)cc1OCc1ccccc1` (stereo not given) the figure was 1.03; with `[N-]=[N+]=NCc1ccccc1C[C@@]1(C(=O)N2CCOCC2)N=C(c2ccc(OCCCO)cc2)O[C@@H]1c1ccccc1CN=[N+]=[N-]`, 2.03.
As for `CN1C(=O)C2C=CC(C(O)c3ccccn3)N(Nc3ccccc3)C2C1=O` (stereo not given), the z-score was 1.28.
On the same count and under the same terms, with `COc1ccc(C#Cc2ccc3c(c2)[C@]2(C(=O)N3)[C@H](c3ccc(O)cc3)N3[C@H](c4ccccc4)[C@H](c4ccccc4)OC(=O)[C@H]3[C@@H]2C(=O)N2CCCCCCC2)cc1` the figure was 1.44.
As for `O=C1OCCC=C[C@H]2OC34C=CCN(Cc5ccccc5)C(=O)[C@H]3N(CCCCCO)C(=O)[C@@H]4C12` (stereo not given in full), the z-score was 0.357.
Same read-out and setting: with `COC(=O)C(CC#Cc1ccc2c(c1)[C@]1(C(=O)N2)[C@H](C(=O)NC[C@H](O)c2ccccc2)[C@H]2C(=O)O[C@H](c3ccccc3)[C@H](c3ccccc3)N2[C@@H]1c1ccc(OCCO)cc1)C(=O)OC` the figure was 3.42; with `COCCOC(=O)N1C(=O)[C@@]2(c3cc(C#CCNC(N)=O)ccc31)[C@H](c1ccc(O)cc1)N1[C@H](c3ccccc3)[C@H](c3ccccc3)OC(=O)[C@H]1[C@@H]2C(=O)NC[C@H](O)c1ccccc1`, 0.69.
Consider `COC(=O)[C@@]1(Cc2ccccc2)[C@H]2c3cc(C(=O)N4CCCC4)n(Cc4ccc(C)o4)c3C[C@H]2CN1C(=O)c1ccccc1`, for which the z-score is 0.399.
Still for that read-out and setting: in the case of `COCC(=C=CC[C@H](O)c1ccc(OCCO)cc1)C[C@H](O)c1cc(Cl)cc(Cl)c1O` it was 0.354.

A short description of the next test: growth modulation of vineyard yeast isolate – strain RM11-1a, OD600, basal, 24 h, primary screen (AID 1177).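 Also: cultures grown under basal conditions with no added stressor.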 As to conditions: S. cerevisiae RM11-1a growth, OD600, 24 h; higher = more signal, called active from +8 up or from −8 down.
Regarding `C=CCC(OC(C)=O)[C@@H]1[C@@H](N(Cc2ccc(-c3ccccc3)cc2)C(=O)Cc2ccc(OC)cc2)c2cc(OCCCO)ccc2N1C(=O)c1ccc2ccccc2n1` (stereo not given in full), the z-score was -1.15.
As for `COc1ccc(C#Cc2ccc3c(c2)[C@]2(C(=O)N3)[C@H](C(=O)NC[C@H](O)c3ccccc3)[C@H]3C(=O)O[C@H](c4ccccc4)[C@H](c4ccccc4)N3[C@@H]2c2ccc(OCCO)cc2)cc1`, the z-score was 2.97.
Same read-out and setting: with `COCCOC(=O)N1C(=O)[C@@]2(c3cc(C#CC4(O)CCCCCC4)ccc31)[C@H](C(=O)N1CCCCCCC1)[C@H]1C(=O)O[C@H](c3ccccc3)[C@H](c3ccccc3)N1[C@@H]2c1ccccc1OCCO` the figure was 2.36; with `COC(=O)c1ccc(OC)c(/C=C\CC(OC(C)=O)c2ccccc2)c1` (stereo not given), -0.639; with `Cc1ccc([C@H]2C(C(=O)O)=C[C@@H](C)N2S(=O)(=O)c2ccc(C)cc2)cc1`, -0.211.
Same read-out and setting: with `NCCCCCCNC(=O)[C@H]1C[C@H]2C(=O)NCC(=O)N2[C@H]1c1cccc(OCCO)c1` the figure was -0.689; with `COc1ccc(CCN2C(=O)[C@@]3(Cc4ccccc42)c2ccccc2C(=O)N(Cc2ccccc2Cl)[C@H]3c2ccc(CO)cc2)cc1`, 0.215.
Same read-out and setting: with `C=CC[C@@H](OC(=O)Nc1ccc(OC)cc1)c1ccc(O)c2ccccc12` the figure was -20.3 (active); with `CC(C)C[C@@H]1NC(=O)[C@@H]2C[C@H](C(=O)NCCCCCC[N+](C)(C)C)[C@H](c3ccc(O)cc3)N2C1=O`, 1.11.
As to `O=C1C=CC(=O)[C@@H]2CC(COc3ccccc3)=C3[C@@H](CCc4ccccc4)OB(O)C[C@@H]3[C@H]12`, the z-score is -0.234.
On the same count and under the same terms, in the case of `CN(C)CCCCNC(=O)[C@H]1C[C@H]2C(=O)N[C@@H](Cc3ccccc3)C(=O)N2[C@H]1c1ccc(O)cc1` it was 0.466; in that of `CCCC[C@H]1OB(O)C[C@H]2C1=C(C)C[C@H]1C(=O)N(Cc3ccccc3)C(=O)[C@H]12`, -0.621.
Regarding `C=C[C@@H](COC(C)=O)N(Cc1ccc([N+](=O)[O-])cc1)S(=O)(=O)c1ccc(Br)cc1`, the z-score is 1.19.
In the case of `COc1ccc([Si](C)(C)[C@@H]2[C@@H](CCn3cc([C@H](O)c4ccccc4)nn3)O[C@]3(C(=O)N(Cc4ccc(N5C(=O)c6cccc7cccc5c67)cc4)c4ccccc43)[C@H]2C)cc1`, the z-score was -0.0915.
Take `CC(C)(C)OC(=O)CC[C@@]1(C(=O)NCCN2CCOCC2)N=C(c2ccc(OCCCO)cc2)O[C@@H]1c1ccccc1`: the z-score is 0.572.
With `O=C1O[C@@H](c2ccccc2)[C@@H](c2ccccc2)N2[C@@H](c3ccccc3OCCO)[C@]3(C(=O)Nc4ccc(C#CC5(O)CCCCCC5)cc43)[C@@H](C(=O)Nc3nc4ccccc4s3)[C@H]12`, the z-score is 1.86.
Still for that read-out and setting: in the case of `COCCOC(=O)N1C(=O)[C@@]2(c3cc(C#CCNC(N)=O)ccc31)[C@H](c1ccc(OCCO)cc1)N1[C@H](c3ccccc3)[C@H](c3ccccc3)OC(=O)[C@H]1[C@@H]2C(=O)N1CCc2cc(OC)c(OC)cc2C1` it was 3.21.
On the same count and under the same terms, in the case of `CCOC(=O)C[C@H]1[C@H](OC(=O)c2ccc(C(=O)c3ccccc3)cc2)[C@@H](NC(=O)C2CCCCC2)c2cc(OCCCO)ccc2N1C(=O)c1ccccc1` it was -0.3.
Still for that read-out and setting: in the case of `CC(C)=CCCC(C)=CC(O)C1C=CC2C(=O)N(c3ccccc3)C(=O)C2N1Nc1ccccc1` (stereo not given) it was 0.42; in that of `COC(=O)[C@@]1(Cc2ccc(OC)cc2)[C@H]2c3cc(C(=O)N4CCCC4)n(CCc4c[nH]c5cc(F)ccc45)c3C[C@H]2CN1C(=O)c1ccccc1`, 0.473; in that of `Cc1ccc(F)cc1S(=O)(=O)N[C@@H]1CCN(Cc2ccc(-c3ccccc3)cc2)C1`, -22.4 (active).
Take `COC(=O)[C@@]1(Cc2ccc(OC)cc2)[C@H]2c3cc(C(=O)N(C)C)n(Cc4c(OC)[nH]cc(C)c4=O)c3C[C@H]2CN1C(=O)c1ccccc1`: the z-score is -0.838.
Turning to `[N-]=[N+]=Nc1ccccc1[C@H]1OC(c2ccc(OCCCO)cc2)=N[C@@]1(CCS(=O)(=O)c1ccccc1)C(=O)O`, the z-score was -0.0777.
The same measure, in the same setting: with `COC(=O)c1ccc(C(O)C2C=CC3C(=O)N(C)C(=O)C3N2NC(=O)OC(C)(C)C)o1` (stereo not given) the figure was 0.402; with `CC=CC(O)C1C=CC2C(=O)N(c3ccccc3)C(=O)C2N1Nc1ccc(C(C)C)cc1` (stereo not given), 1.11; with `O=C1C[C@@](C(=O)NC2CC2)(c2ccc([N+](=O)[O-])cc2)[C@@H](c2ccc(CO)cc2)N1CC12CC3CC(CC(C3)C1)C2`, 0.0982.
On to `COc1ccc(C(O)C2C=CC3C(=O)N(C)C(=O)C3N2Nc2ccccc2)cc1OCc1ccccc1` (stereo not given), for which the z-score is 1.17.
Same read-out and setting: in the case of `[N-]=[N+]=NCc1ccccc1C[C@@]1(C(=O)N2CCOCC2)N=C(c2ccc(OCCCO)cc2)O[C@@H]1c1ccccc1CN=[N+]=[N-]` it was 1.19.
Still for that read-out and setting: in the case of `CN1C(=O)C2C=CC(C(O)c3ccccn3)N(Nc3ccccc3)C2C1=O` (stereo not given) it was 1.57; in that of `COc1ccc(C#Cc2ccc3c(c2)[C@]2(C(=O)N3)[C@H](c3ccc(O)cc3)N3[C@H](c4ccccc4)[C@H](c4ccccc4)OC(=O)[C@H]3[C@@H]2C(=O)N2CCCCCCC2)cc1`, -0.404.
Still for that read-out and setting: in the case of `O=C1OCCC=C[C@H]2OC34C=CCN(Cc5ccccc5)C(=O)[C@H]3N(CCCCCO)C(=O)[C@@H]4C12` (stereo not given in full) it was 0.484; in that of `COC(=O)C(CC#Cc1ccc2c(c1)[C@]1(C(=O)N2)[C@H](C(=O)NC[C@H](O)c2ccccc2)[C@H]2C(=O)O[C@H](c3ccccc3)[C@H](c3ccccc3)N2[C@@H]1c1ccc(OCCO)cc1)C(=O)OC`, 2.62; in that of `COCCOC(=O)N1C(=O)[C@@]2(c3cc(C#CCNC(N)=O)ccc31)[C@H](c1ccc(O)cc1)N1[C@H](c3ccccc3)[C@H](c3ccccc3)OC(=O)[C@H]1[C@@H]2C(=O)NC[C@H](O)c1ccccc1`, 1.23.
Consider `COC(=O)[C@@]1(Cc2ccccc2)[C@H]2c3cc(C(=O)N4CCCC4)n(Cc4ccc(C)o4)c3C[C@H]2CN1C(=O)c1ccccc1`, for which the z-score is -0.219.
On the same count and under the same terms, with `COCC(=C=CC[C@H](O)c1ccc(OCCO)cc1)C[C@H](O)c1cc(Cl)cc(Cl)c1O` the figure was -22.1 (active).

The values are drawn from PubChem BioAssay.
